# Experimental data reported in the supplement of paper PMC6555819.
# Tests used:
# Experiment in all cases: PBM binding z-score (relative to random genomic background probes); higher = stronger binding; sequences stand for … in GC…GCGATTGACAGCGTAGAATGAAGG
# [1] = test system: FXR:RXRa (NR concentration 270 nM, RXRa partner concentration 90 nM)
# How it was run: (§1)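 Custom Agilent 4×180K protein-binding microarrays carried double-stranded probes, each with a 34-nt variable region. These regions held direct-repeat seeds, single-nucleotide variants, half-site ablations and random human genomic background sequences. Ligand-free nuclear receptor dimers were incubated on the arrays for 1 h, antibodies against each partner (one per run) detected binding, and scanned fluorescence was regression-normalized. Binding z-scores take the random background probes as reference.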
# [2] = test system: LXRa:RXRa (NR concentration 270 nM, RXRa partner concentration 90 nM)
# How it was run: as §1
# [3] = test system: LXRa homodimer (NR concentration 270 nM)
# How it was run: as §1
# [4] = test system: LXRb:RXRa (NR concentration 270 nM, RXRa partner concentration 90 nM)
# How it was run: as §1
# [5] = test system: LXRb homodimer (NR concentration 270 nM)
# How it was run: as §1
# [6] = test system: PPARa:RXRa (NR concentration 270 nM, RXRa partner concentration 90 nM)
# How it was run: as §1
# [7] = test system: PPARg:RXRa (NR concentration 180 nM, RXRa partner concentration 90 nM)
# How it was run: as §1
# [8] = test system: PPARg:RXRa 270nM:90nM, anti-RXR (NR concentration 270 nM, RXRa partner concentration 90 nM)
# How it was run: as §1
# [9] = test system: PPARg:RXRa 30nM:10nM, anti-RXR (NR concentration 30 nM, RXRa partner concentration 10 nM)
# How it was run: as §1
# [10] = test system: PPARg:RXRa 90nM:30nM, anti-RXR (NR concentration 90 nM, RXRa partner concentration 30 nM)
# How it was run: as §1
Sequence,PBM binding z-score [1],PBM binding z-score [2],PBM binding z-score [3],PBM binding z-score [4],PBM binding z-score [5],PBM binding z-score [6],PBM binding z-score [7],PBM binding z-score [8],PBM binding z-score [9],PBM binding z-score [10]
GCTGCTAGGTAAGGTTGGTCAGCTAACGGGTACG,-0.225,-0.495,-0.455,-0.746,-0.795,-0.411,-0.199,-0.51,-0.761,-0.734
TCTCGGAGGTCACGAAGGTCAGAGCTTTCCAGAG,7.49,6.31,3.52,5.6,0.683,6.27,7.7,7.54,4.57,6.59
TTACCAAGGTGAAAGGTCGGTGATGCACGCCTTG,2.27,1.8,-0.377,1.34,-0.609,4.27,7.36,6.88,6.6,7.95
CCTAGTTGGTCAGGAGGCCACACACCGGATATGA,0.457,0.364,0.335,0.191,0.0739,0.181,0.848,0.732,0.118,0.128
CGAACTAGATCACCAGGACAGTGAAGAGGTTGGA,-0.196,-0.468,-0.072,-0.702,-0.495,-0.082,0.66,-0.0755,-0.0214,-0.286
TTACCAAGGTCAGCTGAGGTCGTTGATCCAACTC,6.04,5.5,2.43,4.31,0.419,4.83,3.85,4.1,1.27,2.92
CCTCGGAGGACAACAGGATGTCAGAGCTGCCAGA,-0.208,-0.272,-0.316,-0.845,-1.16,-0.631,0.183,-1.12,-0.754,-1.23
CGAACTAGGTCACGAGGACAGTGAAGAGGTTGGA,4.56,2.89,0.291,1.98,-0.399,5.33,8.72,7.24,5.15,6.84
CGTCAAAGTTCACCTAAGGTAACGTAAAGCACGC,6.94,6.74,3.99,4.24,1.27,5.11,5.63,5.75,2.48,4.52
CGTCCAAGGTCAACGCTAGGTCAGTGAAAGCATT,7.34,5.95,2.69,4.66,0.677,5.71,5.29,5.4,2.18,3.94
CAAACTAGGTCAAGAGGTCAAACTCCGCTTCCCG,7.36,6.74,6.8,5.98,2.74,6.77,10.1,8.55,7.7,9.09
CAAACTAGGTCACAGAGGACAAAGTCCGTGCGTA,4.82,3.84,1.45,2.96,0.637,5.52,9.51,7.79,5.58,7.51
CGTCCAAGGTCAATGCTAGGTCACTGAAAGCATT,6.84,5.66,3.98,4.6,0.791,5.16,4.37,5.11,1.68,3.62
ATCGAAACGTCGTGAGGTGAGTATACAGAAAGGC,-0.206,-0.348,-0.532,-0.359,-0.538,-0.0386,0.851,-0.286,-0.051,0.0788
CTCGAAAGGTCGTGCTCAGGTGAGTATGCCAAAC,4.94,4.15,0.0245,3.2,-0.0304,4.79,2.57,3.95,1.25,2.67
ATATGTAGGTTAGGGTTATTCAGAAAGTAGGGAA,2.3,2.27,0.961,2.84,1.66,4.11,5.61,5.21,3.18,4.8
CGGCCAAGGTCAAAGGTCAGTGAAGAGATGACGG,8.62,7.07,2.81,6.59,1.33,7.11,10.8,8.98,8.13,9.65
ATATGTAGGTAACATCCGGGTCATTCAGGCTATG,1.82,2.79,0.798,2.48,0.596,4.36,5.15,4.17,1.8,3.15
CGAACTAGGTCAATGGACAGTGAAAGGCGACGTA,3.01,1.85,-0.266,1.17,-0.604,4.39,6.92,6.17,3.76,5.61
ATATGTAGGTTAGGGACATTCAGAAAGTAGGGAA,0.703,0.638,0.29,0.442,0.526,2.39,3.98,2.82,1.2,2.33
CGAACTAGGTCACCAGGACAGTGAGGAGGTTGGA,3.89,2.25,0.127,1.33,-0.378,4.93,7.97,6.87,4.45,6.61
ATATGGAGGTTAAGGGTCATTCAGGTTGGTTCGC,6.25,5.67,3.97,5.2,1.77,6,9.22,8.75,7.43,10.3
CAAACTAGGTCACAGAGGTCGAAGTCCGTGCGTA,4.92,4.23,1.74,3.62,0.575,5.48,9,6.93,5.15,7.32
AGATGTAGGTTAGGGTCATTCAGAAAGTAGGGAA,5.03,3.88,1.53,4.56,2.05,5.24,7.27,6.27,3.83,5.81
